Assay results as given in article PMC8222333, “AsCas12a ultra nuclease facilitates the rapid generation of therapeutic cell medicines”.
Where a chain is given by its changes, count along the chain named.

B1: CGTA (dsDNA)
DNA 1: GCTATCTAGTGCTCAGTACGCACTGCGTAAGGAAACTTCTGGCAGGACCAGGTCATGAGATCGGAAGAGCACACGTCTGAACTCCAGTCA
DNA 2: TGACTGGAGTTCAGACGTGTGCTCTTCCGATCTCATGACCTGGTCCTGCCAGAAGTTTCCTTACGCAGTGCGTACTGAGCACTAGATAGC
RNA: AAUUUCUACUCUUGUAGAUAGGAAACUUCUGGCAGGACC
B2: CTCA (dsDNA)
DNA 1: B1 DNA 1 with G27T, T28C
DNA 2: B1 DNA 2 with A63G, C64A
RNA: B1 RNA
B3: CTGA (dsDNA)
DNA 1: B1 DNA 1 with G27T, T28G
DNA 2: B1 DNA 2 with A63C, C64A
RNA: B1 RNA
B4: CGTG (dsDNA)
DNA 1: B1 DNA 1 with A29G
DNA 2: B1 DNA 2 with T62C
RNA: B1 RNA
B5: CTAA (dsDNA)
DNA 1: B1 DNA 1 with G27T, T28A
DNA 2: B1 DNA 2 with A63T, C64A
RNA: B1 RNA
B6: CTCC (dsDNA)
DNA 1: B1 DNA 1 with G27T, T28C, A29C
DNA 2: B1 DNA 2 with T62G, A63G, C64A
RNA: B1 RNA
B7: CGTC (dsDNA)
DNA 1: B1 DNA 1 with A29C
DNA 2: B1 DNA 2 with T62G
RNA: B1 RNA
B8: GAGA (dsDNA)
DNA 1: B1 DNA 1 with C26G, G27A, T28G
DNA 2: B1 DNA 2 with A63C, C64T, G65C
RNA: B1 RNA

Biological target: dAsCas12a Ultra (Acidaminococcus sp., UniProt U2UMQ6 1-1307, M537R;F870L;D908A;E993A;D1235A)
Test: Spec-seq (native PAGE EMSA with sequencing of bound and unbound); 25 mM Tris-HCl pH 7.4, 150 mM KCl, 5 mM MgCl2, 10% glycerol, 1 mM DTT, 40 ng/uL salmon sperm DNA; 400 nM Cas12a, 480 nM crRNA, 50 nM library, 37 C 1 h; native PAGE at room temperature; high values mean tight binding
Conditions: protein: recombinant

Row | Binder | binding signal
1 | B1 | -8.71 lnKA
2 | B2 | -8.8 lnKA
3 | B3 | -8.41 lnKA
4 | B4 | -9 lnKA
5 | B5 | -8.92 lnKA
6 | B6 | -8.67 lnKA
7 | B7 | -8.54 lnKA
8 | B8 | -8.96 lnKA

Biological target: dAsCas12a E174R (Acidaminococcus sp., UniProt U2UMQ6 1-1307, E174R;D908A;E993A;D1235A)
Test: as above
Conditions: protein: recombinant

Row | Binder | binding signal
9 | B1 | -8.37 lnKA
10 | B2 | -8.26 lnKA
11 | B4 | -8.98 lnKA
12 | B5 | -8.64 lnKA
13 | B6 | -8.66 lnKA

Biological target: dAsCas12a S542R (Acidaminococcus sp., UniProt U2UMQ6 1-1307, S542R;D908A;E993A;D1235A)
Test: as above
Conditions: protein: recombinant

Row | Binder | binding signal
14 | B1 | -8.4 lnKA
15 | B2 | -6.35 lnKA
16 | B3 | -8.41 lnKA
17 | B4 | -8.73 lnKA
18 | B5 | -8.47 lnKA
19 | B6 | -4.85 lnKA
20 | B7 | -8.67 lnKA
21 | B8 | -8.5 lnKA

Biological target: d-enCas12a (Acidaminococcus sp., UniProt U2UMQ6 1-1307, E174R;S542R;K548R;D908A;E993A;D1235A)
Test: as above
Conditions: protein: recombinant

Row | Binder | binding signal
22 | B1 | -2.47 lnKA
23 | B2 | -1.97 lnKA
24 | B3 | -5.63 lnKA
25 | B4 | -4.4 lnKA
26 | B5 | -5.62 lnKA
27 | B6 | -0.91 lnKA
28 | B7 | -2.67 lnKA
29 | B8 | -5.82 lnKA

Biological target: d-enCas12a-Ultra (Acidaminococcus sp., UniProt U2UMQ6 1-1307, E174R;S542R;K548R;M537R;F870L;D908A;E993A;D1235A)
Test: as above
Conditions: protein: recombinant

Row | Binder | binding signal
30 | B1 | -0.629 lnKA
31 | B2 | -0.439 lnKA
32 | B3 | -3.17 lnKA
33 | B4 | -1.51 lnKA
34 | B5 | -3.05 lnKA
35 | B6 | -0.27 lnKA
36 | B7 | -0.615 lnKA
37 | B8 | -3.42 lnKA

Biological target: dAsCas12a K548R (Acidaminococcus sp., UniProt U2UMQ6 1-1307, K548R;D908A;E993A;D1235A)
Test: as above
Conditions: protein: recombinant

Row | Binder | binding signal
38 | B7 | -8.4 lnKA
